According to PubChem BioAssay (NCI):
The panel holds about 83,000 compounds, 20% with a hit somewhere; the sample as a whole holds those more often.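 Each cell line was grown in a 96-well plate and treated with one concentration of compound for 48 hours. Values below 10 were considered active.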 The source made the active and inactive calls.

Legend:
Assay in all cases: NCI-60 one-dose screen, 48 h (100 = growth as untreated, 0 = no growth, -100 = all killed)
[1] = test system: HCT-15 colon
[2] = test system: HT29 colon
[3] = test system: SNB-75 CNS; details: 10 µM unless noted
[4] = test system: SNB-19 CNS
[5] = test system: U251 CNS
[6] = test system: PC-3 prostate
[7] = test system: SK-MEL-5 melanoma
[8] = test system: UACC-62 melanoma
[9] = test system: LOX IMVI melanoma
[10] = test system: SK-MEL-28 melanoma
[11] = test system: SK-MEL-2 melanoma
[12] = test system: EKVX NSCLC
[13] = test system: UO-31 renal
[14] = test system: TK-10 renal
[15] = test system: ACHN renal
[16] = test system: CAKI-1 renal
[17] = test system: A498 renal
[18] = test system: CCRF-CEM leukemia
[19] = test system: MOLT-4 leukemia
[20] = test system: SR leukemia

Measured: growth

COc1ccc(OC)c(/C=C/[N+](=O)[O-])c1
active: [1]; 10 µM unless noted -13.4% | [2]; 10 µM unless noted -29.5% | [5]; 10 µM unless noted -27.2% | [6]; 10 µM unless noted -29.4% | [7]; 10 µM unless noted -16.2% | [8]; 10 µM -22.3% | [9]; 10 µM unless noted -48.5% | [10]; 10 µM -20% | [11]; 10 µM unless noted 1.51% | [13]; 10 µM unless noted -81.9% | [14]; 10 µM -31.9% | [15]; 10 µM unless noted -67.9% | [16]; 10 µM unless noted -3.49% | [18]; 10 µM unless noted 8.78% | [19]; 10 µM unless noted -4.18% | [20]; 10 µM unless noted -13%
inactive: [3] 33.7% | [4]; 10 µM unless noted 41.8% | [12]; 10 µM unless noted 67.7% | [17]; 10 µM unless noted 18.5%

CC1=C2C(=O)[C@H]3[C@@H](CC=C4C[C@@H](O)CC[C@@]43C)[C@@H]2CC[C@]12O[C@@H]1C[C@H](C)CN[C@H]1[C@H]2C
active: [11]; 10 µM unless noted 2.09%
inactive: [1]; 10 µM unless noted 94.2% | [2]; 10 µM unless noted 82.6% | [3] 68.6% | [4]; 10 µM unless noted 106% | [5]; 10 µM unless noted 107% | [7]; 10 µM unless noted 96.8% | [8]; 10 µM 112% | [9]; 10 µM unless noted 96.4% | [10]; 10 µM 118% | [12]; 10 µM unless noted 94.3% | [13]; 10 µM unless noted 72.6% | [14]; 10 µM 108% | [15]; 10 µM unless noted 108% | [16]; 10 µM unless noted 103% | [17]; 10 µM unless noted 103% | [18]; 10 µM unless noted 89.5% | [19]; 10 µM unless noted 96.9% | [20]; 10 µM unless noted 95.2%

S=C(SSC(=S)N1CCCCC1)N1CCCCC1
inactive: [1]; 10 µM 90.1% | [2]; 10 µM 104% | [3] 50.5% [100 µM] | [4]; 10 µM 92.8% | [4]; 100 µM 56.5% | [5]; 10 µM 88% | [6]; 10 µM 83.6% | [6]; 100 µM 18% | [7]; 10 µM 93.9% | [8]; 10 µM 96.7% | [9]; 10 µM 87.1% | [10]; 10 µM 105% | [11]; 10 µM 102% | [12]; 10 µM 104% | [13]; 10 µM 102% | [14]; 10 µM 109% | [15]; 10 µM 106% | [16]; 10 µM 95.6% | [17]; 10 µM 105% | [17]; 100 µM 72.4% | [18]; 10 µM 91.1% | [19]; 10 µM 85% | [20]; 10 µM 86.2%
active: [1]; 100 µM 5.6% | [2]; 100 µM -61.4% | [5]; 100 µM -43.7% | [7]; 100 µM -18% | [8]; 100 µM 2.29% | [9]; 100 µM -45.9% | [10]; 100 µM -41.6% | [11]; 100 µM 2.78% | [12]; 100 µM -23.3% | [13]; 100 µM -12.3% | [14]; 100 µM -61.8% | [15]; 100 µM -51% | [16]; 100 µM -77.7% | [18]; 100 µM -38.1% | [19]; 100 µM 0.424% | [20]; 100 µM -8.68%

CC[C@@]1(O)C[C@H](OC2CC(N(C)C)C(OC3CC(O)C(OC4CCC(=O)C(C)O4)C(C)O3)C(C)O2)c2c(cc3c(c2O)C(=O)c2c(O)ccc(O)c2C3=O)[C@H]1C(=O)OC (stereo partly specified)
inactive: [4]; 10 µM unless noted 25.7% | [12]; 10 µM unless noted 17.6%
active: [1]; 10 µM unless noted -70.6% | [2]; 10 µM unless noted -47.4% | [3] -37.1% | [5]; 10 µM unless noted -38.3% | [6]; 10 µM unless noted -24.5% | [7]; 10 µM unless noted -24.9% | [8]; 10 µM -72.9% | [9]; 10 µM unless noted -68.8% | [11]; 10 µM unless noted -40.2% | [13]; 10 µM unless noted -57.2% | [14]; 10 µM 6.04% | [15]; 10 µM unless noted -86.9% | [16]; 10 µM unless noted -53.5% | [17]; 10 µM unless noted -78.6% | [18]; 10 µM unless noted 4.1% | [19]; 10 µM unless noted 7.32% | [20]; 10 µM unless noted 1.06%

CCC1(O)CC(OC2CC(N(C)C)C(OC3CC4OC5CC(=O)C(C)OC5OC4C(C)O3)C(C)O2)c2c(cc3c(c2O)C(=O)c2c(O)ccc(O)c2C3=O)C1C(=O)OC (stereo unspecified)
active: [1]; 10 µM unless noted -46.1% | [2]; 10 µM unless noted -36.4% | [3] -98% | [4]; 10 µM unless noted 0.801% | [5]; 10 µM unless noted -18.4% | [6]; 10 µM unless noted -63.5% | [7]; 10 µM unless noted -87.3% | [8]; 10 µM -72.5% | [9]; 10 µM unless noted -22.7% | [11]; 10 µM unless noted -54.8% | [12]; 10 µM unless noted 1.67% | [13]; 10 µM unless noted -39.6% | [14]; 10 µM -28.7% | [15]; 10 µM unless noted -17.6% | [16]; 10 µM unless noted -15.4% | [17]; 10 µM unless noted -71.4% | [18]; 10 µM unless noted -31.2% | [19]; 10 µM unless noted -9.49% | [20]; 10 µM unless noted -6.58%
